Measurements taken from PubChem BioAssay (Tox21).
Records with an inconclusive call do not appear. Calls of active or inactive are those of the source. Unless noted, calls come from the whole dose curve; as a rule, active = well fitted curve in the direction sought with a large enough effect in the repeat runs; inconclusive = weak or mixed curves; inactive = no such curve, though single readings can be large; an effect the other way counts as inactive or inconclusive.

Tests used:
[1] = qHTS assay for small molecule agonists of the p53 signaling pathway (AID 651631; calls by dose curve; note: nearly all actives have a fitted effect of over 15% in size)
How it was run: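 Beta-lactamase reporter activity under p53 response elements was quantified in HCT-116 cells by FRET fluorescence, following 16 h incubation with test compounds at 37 °C and 2 h substrate development at room temperature.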

[2] = qHTS assay for small molecules that induce genotoxicity in human embryonic kidney cells expressing luciferase-tagged ATAD5 (AID 651632); note: nearly all actives have a fitted effect of over 15% in size
How it was run: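 A rise in luciferase signal from ATAD5-tagged HEK293T cells marks genetic stress. Cells were exposed to compounds for 16 hr at 37C, 5% CO2, then luciferase was quantified after a 30 min room-temperature incubation with Amplite.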

[3] = qHTS assay for small molecule agonists of the p53 signaling pathway - cell viability (AID 651633; calls by dose curve;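 note: p53RE-bla HCT reporter cells with a stable beta-lactamase p53 reporter; series mostly up to about 83 µM; nearly all actives have a fitted effect of over 30% in size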)
How it was run: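 p53RE-bla cells, seeded at 4,000 per well and rested 5 h at 37 C/5% CO2, received compounds in DMSO for 16 h at 37 C. CellTiter-Glo was then added, and luminescence was read after 30 min at room temperature to gauge cytotoxicity.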

[4] = qHTS assay for small molecule disruptors of the mitochondrial membrane potential - cell viability (AID 720634; calls by dose curve;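 note: human HepG2 liver cancer cells; series mostly up to about 83 µM; nearly all actives have a fitted effect of over 20% in size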)
How it was run: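 Cytotoxicity was quantified from ATP content by CellTiter-Glo luminescence in the same wells as the MMP dye read-out. HepG2 (2,000 cells/well) were plated overnight and exposed to compounds for 1 hr at 37 C.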

[5] = qHTS assay for small molecule disruptors of the mitochondrial membrane potential (AID 720635)
How it was run: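 HepG2 cells (2,000/well) attached overnight at 37C, then took compound for 1 hr at 37C, 5% CO2. Mito-MPS dye was added for 30 min; fluorescence was read at 490/535 nm (monomers) and 540/590 nm (aggregates).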

[6] = qHTS assay to test for compound auto fluorescence at 590 nm (red) in HepG2 cells (AID 720674)
How it was run: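 Compound auto-fluorescence is scored relative to Rose Bengal sodium, measured at 540/590 nm in live HepG2 cultures after 1 hr compound contact (37 C, 5% CO2).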

[7] = qHTS assay to test for compound auto fluorescence at 535 nm (green) in HepG2 cells (AID 720675)
[8] = qHTS assay to test for compound auto fluorescence at 460 nm (blue) in HEK293 cells (AID 720678)
How it was run: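 Cells were seeded and left to adhere for 4-5 hr at 37C. Compounds were then pin-transferred. After an overnight incubation at 37C under 5% CO2, intrinsic fluorescence at 405/460 nm was measured and referenced to triamterene.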

[9] = qHTS assay to test for compound auto fluorescence at 590 nm (red) in HEK293 cells (AID 720679)
How it was run: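 Each well held 2,000 HEK293 cells in medium containing 10% dialyzed FBS. Following 4-5 hr attachment at 37C, 23 nL test compound or DMSO was added; plates sat overnight, and red fluorescence (540/590nm) was recorded.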

[10] = qHTS assay to test for compound auto fluorescence at 535 nm (green) in HEK293 cells (AID 720680)
[11] = qHTS assay to test for compound auto fluorescence at 460 nm (blue) in HEK293 cell free culture (AID 720681)
How it was run: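 Test compounds were pinned into cell-free culture medium (DMEM with 10% FBS) and fluorescence was read directly at Ex/Em 405/460 nm. Signals were expressed as fluorescence equivalents of triamterene, with DMSO vehicle as control.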

[12] = qHTS assay to test for compound auto fluorescence at 535 nm (green) in HEK293 cell free culture (AID 720682)
How it was run: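 Each library compound, or DMSO control, is added by pintool to medium alone, comprising DMEM and 10% FBS. Emission at 535 nm following 485 nm excitation is quantified against fluorescein.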

[13] = qHTS assay to test for compound auto fluorescence at 460 nm (blue) in HepG2 cell free culture (AID 720685)
How it was run: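 Cell-free plates of MEM plus 10% FBS received 23 nL compound or DMSO vehicle; blue-channel (405/460 nm) intensity scored against triamterene as reference fluorophore.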

[14] = qHTS assay to test for compound auto fluorescence at 535 nm (green) in HepG2 cell free culture (AID 720686)
[15] = qHTS assay to test for compound auto fluorescence at 460 nm (blue) in HepG2 cells (AID 720687)
How it was run: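 Cells (2,000/well in MEM with 10% FBS) attached overnight at 37 C, then were exposed to compound or DMSO for 1 hr at 37 C, 5% CO2. Fluorescence read at Ex/Em 405/460 nm, expressed as triamterene-equivalent signal.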

[16] = molecular target: Glucocorticoid receptor (Homo sapiens) (UniProt P04150); experiment: qHTS assay to identify small molecule agonists of the glucocorticoid receptor (GR) signaling pathway (AID 720691; active = well fitted activation curve with a large enough effect in the signal ratio in the repeat runs, not every such curve was filed as active; the % refers to the signal ratio)
Chain of Glucocorticoid receptor (Homo sapiens) (P04150 whole entry, looked up): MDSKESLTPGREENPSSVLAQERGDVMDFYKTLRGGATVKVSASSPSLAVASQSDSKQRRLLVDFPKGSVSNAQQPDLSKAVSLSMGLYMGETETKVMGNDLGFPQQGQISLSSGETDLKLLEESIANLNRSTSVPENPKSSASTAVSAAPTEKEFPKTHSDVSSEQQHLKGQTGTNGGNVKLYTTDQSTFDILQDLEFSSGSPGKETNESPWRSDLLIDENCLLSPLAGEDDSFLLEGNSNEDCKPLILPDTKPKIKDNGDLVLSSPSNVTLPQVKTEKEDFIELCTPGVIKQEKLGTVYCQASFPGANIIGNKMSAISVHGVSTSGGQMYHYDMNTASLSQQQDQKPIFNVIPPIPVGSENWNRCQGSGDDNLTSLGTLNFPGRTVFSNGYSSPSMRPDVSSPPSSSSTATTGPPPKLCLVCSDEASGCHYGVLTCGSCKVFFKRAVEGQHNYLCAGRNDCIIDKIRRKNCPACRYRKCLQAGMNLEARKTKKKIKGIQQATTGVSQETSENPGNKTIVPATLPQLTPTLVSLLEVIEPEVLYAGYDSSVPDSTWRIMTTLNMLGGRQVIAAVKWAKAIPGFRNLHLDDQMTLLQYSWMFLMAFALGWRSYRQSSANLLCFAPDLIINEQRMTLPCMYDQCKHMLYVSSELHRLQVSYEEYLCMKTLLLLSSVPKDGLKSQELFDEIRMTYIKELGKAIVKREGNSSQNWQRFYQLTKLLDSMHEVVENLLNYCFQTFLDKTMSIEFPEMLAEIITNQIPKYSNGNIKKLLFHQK
How it was run: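 Agonist-mode qHTS in HeLa cells stably expressing a glucocorticoid-response-element beta-lactamase reporter. Fluorescence intensity read with FRET substrate (2 h, room temperature) after 18 h compound treatment at 37 C.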

[17] = molecular target: Glucocorticoid receptor (Homo sapiens) (UniProt P04150); experiment: qHTS assay to identify small molecule antagonists of the glucocorticoid receptor (GR) signaling pathway (AID 720692; active = well fitted inhibition curve with a large enough effect in the signal ratio in the repeat runs, not every such curve was filed as active; the % refers to the signal ratio)
How it was run: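 Inhibition of dexamethasone-driven (5 nM final) beta-lactamase expression was measured in GRE-reporter HeLa cells over 18 h at 37C. Fluorescence was read after 2 h with the B/G FRET substrate at room temperature.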

[18] = qHTS assay for small molecules that induce genotoxicity in human embryonic kidney cells expressing luciferase-tagged ATAD5 - cell viability (AID 651634; calls by dose curve; note: nearly all actives have a fitted effect of over 25% in size)
How it was run: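 Cytotoxicity counter-readout: after 15.5 hr compound treatment at 37C, live-cell protease activity in ATAD5-luciferase HEK293T cells measured by CellTiter-Fluor fluorescence, 30 min development at 37C.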

[19] = qHTS assay to test for compound auto fluorescence at 590 nm (red) in HEK293 cell free culture (AID 720683)
How it was run: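 Tox21 10K library compounds were pinned into cell-free DMEM with 10% FBS and fluorescence was read at excitation 540 nm. Activity is expressed as Rose Bengal sodium equivalency.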

[20] = qHTS assay to test for compound auto fluorescence at 590 nm (red) in HepG2 cell free culture (AID 720684)
How it was run: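 Ex 540 / Em 590 nm read of compound in cell-free MEM (10% FBS). Rose Bengal sodium reference.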
% is set by controls: 0 for no effect and ±100 for the full control effect.

C=C(Cl)CCl
inactive: Potency [1] | outcome [2] | Potency [3] | Potency [4] | Potency [5] | outcome [6] | outcome [7] | outcome [8] | outcome [9] | outcome [10] | outcome [11] | outcome [12] | outcome [13] | outcome [14] | outcome [15] | Potency [16] | Potency [17]

Clc1cc2c(cc1Cl)Oc1cc(Cl)c(Cl)cc1O2
inactive: activation [1] -5.64% [at 0.337 µM] | activation [2] 0.775% [at 0.33 µM] | activity change, negative = cytotoxicity [3] -8.49% [at 0.33 µM] | activity, negative = cytotoxicity [18] 15.1% [at 0.33 µM] | activity change, negative = cytotoxicity [4] 5.89% [at 0.33 µM] | fluorescence, relative to Rose Bengal [6] -0.0382% [at 0.37 µM] | fluorescence, % of fluorescein control [7] -0.0272% [at 0.37 µM] | fluorescence, % of triamterene [8] -0.0407% [at 0.37 µM] | fluorescence, % of fluorescent control [9] 0.175% [at 0.37 µM] | fluorescence, % of fluorescein [10] 0.0035% [at 0.37 µM] | activity change [12] -0.0409% [at 0.37 µM] | fluorescence, % of fluorescent control [19] 0.0291% [at 0.37 µM] | fluorescence, % of Rose Bengal [20] -0.248% [at 0.37 µM] | fluorescence, % of fluorescent control [13] -0.0614% [at 0.37 µM] | fluorescence, % of fluorescein control [14] -0.0284% [at 0.37 µM] | fluorescence, % of fluorescent control [15] -0.0066% [at 0.37 µM] | activation [16] -3.18% [at 0.28 µM] | activity change, negative = inhibition [17] -20.7% [at 0.284 µM]

CCCCCCCC(=O)Cl
inactive: Potency [1] | outcome [2] | Potency [3] | Potency [4] | Potency [5] | outcome [6] | outcome [7] | outcome [9] | outcome [10] | outcome [11] | outcome [12] | outcome [19] | outcome [20] | outcome [13] | outcome [14] | outcome [15] | Potency [16] | Potency [17]

Cc1cccc2sc3nncn3c12
inactive: Potency [1] | outcome [2] | Potency [3] | Potency [18] | Potency [4] | outcome [7] | outcome [8] | outcome [9] | outcome [10] | outcome [11] | outcome [12] | outcome [20] | outcome [14] | outcome [15]

CCC(=O)OC1(c2ccccc2)CCN(C)CC1
inactive: Potency [1] | outcome [2] | Potency [3] | Potency [4] | Potency [5] | outcome [7] | outcome [8] | outcome [9] | outcome [10] | outcome [11] | outcome [12] | outcome [19] | outcome [13] | outcome [14] | outcome [15] | Potency [16] | Potency [17]

C=CCN1CC[C@]23CCCC[C@H]2[C@H]1Cc1ccc(O)cc13
inactive: outcome [2] | Potency [3] | Potency [18] | outcome [6] | outcome [7] | outcome [8] | outcome [9] | outcome [10] | outcome [11] | outcome [12] | outcome [13] | outcome [14] | outcome [15] | Potency [16]

O=C(O)C(F)(F)C(F)(F)C(F)(F)C(F)(F)C(F)(F)C(F)(F)F
inactive: outcome [2] | Potency [3] | Potency [18] | Potency [4] | outcome [6] | outcome [7] | outcome [8] | outcome [9] | outcome [10] | outcome [11] | outcome [12] | outcome [19] | outcome [20] | outcome [13] | outcome [14] | outcome [15]

CN=CNc1ccc(C)cc1C
inactive: outcome [2] | Potency [3] | Potency [18] | Potency [4] | outcome [6] | outcome [7] | outcome [8] | outcome [9] | outcome [10] | outcome [11] | outcome [12] | outcome [19] | outcome [20] | outcome [13] | outcome [14] | outcome [15] | Potency [16] | Potency [17]

CS(=O)(=O)c1ccc(C(=O)C2C(=O)CCCC2=O)c(Cl)c1COCC(F)(F)F
inactive: outcome [2] | Potency [3] | Potency [18] | Potency [4] | outcome [6] | outcome [7] | outcome [9] | outcome [10] | outcome [11] | outcome [12] | outcome [19] | outcome [20] | outcome [13] | outcome [14] | outcome [15] | Potency [16]

N#CC(Br)(Br)C(N)=O
inactive: outcome [2] | Potency [3] | Potency [18] | outcome [6] | outcome [7] | outcome [9] | outcome [10] | outcome [11] | outcome [12] | outcome [19] | outcome [20] | outcome [13] | outcome [14] | outcome [15]

NNC(N)=O
inactive: outcome [2] | Potency [3] | Potency [18] | Potency [4] | outcome [6] | outcome [7] | outcome [9] | outcome [11] | outcome [12] | outcome [19] | outcome [13] | outcome [14] | outcome [15] | Potency [16]

CCN[C@H](C)Cc1cccc(C(F)(F)F)c1
inactive: outcome [2] | Potency [3] | Potency [18] | Potency [4] | outcome [7] | outcome [8] | outcome [9] | outcome [10] | outcome [12] | outcome [19] | outcome [20] | outcome [13] | outcome [14] | outcome [15] | Potency [16] | Potency [17]

CC(Cl)(Cl)Cl
inactive: outcome [2] | Potency [3] | Potency [18] | Potency [4] | outcome [6] | outcome [7] | outcome [8] | outcome [9] | outcome [10] | outcome [11] | outcome [12] | outcome [19] | outcome [20] | outcome [13] | outcome [14] | outcome [15]

Cc1ccc2cc(C)ccc2c1
inactive: outcome [2] | Potency [3] | Potency [18] | Potency [4] | outcome [6] | outcome [7] | outcome [8] | outcome [9] | outcome [11] | outcome [19] | outcome [20] | outcome [13] | outcome [14] | outcome [15] | Potency [16] | Potency [17]

CCOC(=O)C(Cl)Cc1cc(-n2nc(C)n(C(F)F)c2=O)c(F)cc1Cl (stereo not drawn)
inactive: outcome [2] | Potency [3] | Potency [18] | outcome [6] | outcome [7] | outcome [8] | outcome [9] | outcome [11] | outcome [12] | outcome [19] | outcome [20] | outcome [14] | outcome [15] | Potency [16]
